Measurements reported in the supplement of paper PMC6555819.

Columns and labels:
Assay in all cases: PBM binding z-score (relative to random genomic background probes); higher = stronger binding; sequences stand for … in GC…GCGATTGACAGCGTAGAATGAAGG
[1] = test system: FXR:RXRa (NR concentration 270 nM, RXRa partner concentration 90 nM)
Procedure, shortened: (§1)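 The probes on custom Agilent 4×180K protein-binding microarrays were double-stranded, with 34-nt variable regions bearing direct-repeat seeds, single-nucleotide variants, half-site ablations and random human genomic background sequences. Incubation lasted 1 h with ligand-free nuclear receptor dimers in PBS pH 7.4, 2% milk, 0.02% Triton X-100, 1 mM DTT, 0.2 mg/mL BSA and 0.4 mg/ml salmon testes DNA. Antibodies against each partner (one per run) detected bound dimers, and fluorescence scans were regression-normalized. Binding z-scores take the random background probes as reference.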

[2] = test system: LXRa:RXRa (NR concentration 270 nM, RXRa partner concentration 90 nM)
Procedure, shortened: as §1

[3] = test system: LXRa homodimer (NR concentration 270 nM)
Procedure, shortened: as §1

[4] = test system: LXRb:RXRa (NR concentration 270 nM, RXRa partner concentration 90 nM)
Procedure, shortened: as §1

[5] = test system: LXRb homodimer (NR concentration 270 nM)
Procedure, shortened: as §1

[6] = test system: PPARa:RXRa (NR concentration 270 nM, RXRa partner concentration 90 nM)
Procedure, shortened: as §1

[7] = test system: PPARg:RXRa (NR concentration 180 nM, RXRa partner concentration 90 nM)
Procedure, shortened: as §1

[8] = test system: PPARg:RXRa 270nM:90nM, anti-RXR (NR concentration 270 nM, RXRa partner concentration 90 nM)
Procedure, shortened: as §1

[9] = test system: PPARg:RXRa 30nM:10nM, anti-RXR (NR concentration 30 nM, RXRa partner concentration 10 nM)
Procedure, shortened: as §1

[10] = test system: PPARg:RXRa 90nM:30nM, anti-RXR (NR concentration 90 nM, RXRa partner concentration 30 nM)
Procedure, shortened: as §1

[11] = test system: PPARg:RXRa DBDmut IVT, anti-RXR (DBD mutation: RXRa K156A/R161A, NR concentration 270 nM, RXRa partner concentration 90 nM)
Procedure, shortened: as §1

[12] = test system: PPARg:RXRa IVT, anti-PPARg (NR concentration 270 nM, RXRa partner concentration 90 nM)
Procedure, shortened: as §1

[13] = test system: PPARg DBDmut:RXRa IVT, anti-PPARg (DBD mutation: PPARg1 K132A/R137A, NR concentration 270 nM, RXRa partner concentration 90 nM)
Procedure, shortened: as §1

[14] = test system: PPARg DBDmut IVT, anti-PPARg (DBD mutation: PPARg1 K132A/R137A, NR concentration 270 nM)
Procedure, shortened: as §1

[15] = test system: PPARg homodimer (NR concentration 180 nM)
Procedure, shortened: as §1

[16] = test system: PXR:RXRa (NR concentration 270 nM, RXRa partner concentration 90 nM)
Procedure, shortened: as §1

[17] = test system: PXR homodimer (NR concentration 270 nM)
Procedure, shortened: as §1

[18] = test system: RARa:RXR (NR concentration 270 nM, RXRa partner concentration 90 nM)
Procedure, shortened: as §1

[19] = test system: RARa homodimer (NR concentration 270 nM)
Procedure, shortened: as §1

[20] = test system: RARb:RXRa (NR concentration 270 nM, RXRa partner concentration 90 nM)
Procedure, shortened: as §1

| Sequence | PBM binding z-score [1] | PBM binding z-score [2] | PBM binding z-score [3] | PBM binding z-score [4] | PBM binding z-score [5] | PBM binding z-score [6] | PBM binding z-score [7] | PBM binding z-score [8] | PBM binding z-score [9] | PBM binding z-score [10] | PBM binding z-score [11] | PBM binding z-score [12] | PBM binding z-score [13] | PBM binding z-score [14] | PBM binding z-score [15] | PBM binding z-score [16] | PBM binding z-score [17] | PBM binding z-score [18] | PBM binding z-score [19] | PBM binding z-score [20] |
| --- | --- | --- | --- | --- | --- | --- | --- | --- | --- | --- | --- | --- | --- | --- | --- | --- | --- | --- | --- | --- |
| GGAACGAGGGCGAAGTTGATAGCATCTGTCGACG | -0.55 | -0.447 | -0.49 | -0.637 | -0.922 | 1.42 | 2.91 | 4.71 | 1.93 | 4.02 | 1.27 | 1.23 | 0.2 | -0.848 | 0.0285 | -0.347 | -0.365 | -0.254 | -0.834 | 0.606 |
| CGAACTAGGTCAGAACAGGACTGTGAAGGATGAT | 0.728 | 0.692 | -0.197 | 0.252 | -0.415 | 2.98 | 5.13 | 4.21 | 1.77 | 3.09 | 7.08 | 7.13 | 0.747 | 0.194 | 0.61 | 0.118 | -0.184 | 0.787 | 0.123 | 2.71 |
| CCTACTGGGCTACGAAAGGTCATTGATTCAGTGA | 3.53 | 6.04 | 6.54 | 4.66 | 0.251 | 4.28 | 2.77 | 4.36 | 2.08 | 3.64 | 3.98 | 3.65 | -0.45 | 0.321 | 3.32 | 5.08 | 1.74 | 5.44 | 0.708 | 3.88 |
| CGAACTAGGTCAAGGAGAGTGAATCTCCGCACGC | 2.98 | 1.99 | -0.412 | 1.17 | -0.521 | 4.25 | 7.01 | 6.29 | 3.34 | 5.99 | 8.29 | 7.9 | 1.48 | 0.243 | 0.896 | 0.744 | -0.41 | 1.44 | -0.0147 | 3.74 |
| CCTTACGGGTCACGAGGTTACAGCACGACGAGCG | 7.17 | 4.8 | 0.542 | 4.17 | 0.337 | 6.14 | 7.89 | 6.86 | 3.81 | 5.93 | 4.58 | 5.66 | 2.08 | 2.53 | 5.5 | 5 | 0.46 | 6.67 | 2.1 | 4.71 |
| ATCTCTAGGTTACCAAGTTCAGTGAATGCCGAAC | 0.872 | 1.95 | 1.86 | 1.47 | 1.16 | 2.15 | 1.82 | 1.97 | 0.559 | 0.955 | 4.8 | 4.07 | 1.25 | 1.33 | 1.15 | 3.34 | 4.37 | 1.46 | 1.16 | 2.31 |
| CGTGCAAGGTCAATGCTAGGTCAGTGAAAGCATT | 6.79 | 5.7 | 1.91 | 4.42 | 0.212 | 5.53 | 4.26 | 5.03 | 1.47 | 3.77 | 3.32 | 4.08 | 0.426 | -0.53 | 3.59 | 4.91 | 0.967 | 6.46 | 0.996 | 5.34 |
| TCATATAGGTAATGGTGAAAGTCGAACGATATGA | -0.32 | 0.417 | -0.0652 | 0.263 | -0.188 | 1.22 | 1.43 | 2.42 | 3.89 | 3.12 | 3.77 | 2.74 | 1.66 | 1.7 | 0.415 | 0.253 | -0.311 | 0.342 | 0.0985 | 0.417 |
| CGTCCAGGGTCAATGCTAGGTCAGTGAAAGCATT | 6.33 | 5.16 | 0.988 | 4.06 | -0.00452 | 5.61 | 4.11 | 4.59 | 1.57 | 3.18 | 1.7 | 3.15 | -0.224 | 0.0209 | 3.59 | 4.54 | -0.194 | 6.03 | 0.75 | 4.82 |
| TCTTGCAGATCAGCAGGTTAAGAAAGCTGGCCAA | -0.157 | -0.083 | -0.809 | -0.061 | -1.04 | 0.615 | -0.601 | 0.866 | 1.59 | 1.15 | 0.806 | -0.167 | -1.23 | -0.975 | -0.869 | -0.219 | -1.1 | 0.16 | -1.56 | 0.155 |
| TCTATTAGTTGAAGGGCAACCGGCGAGTCCGTTT | 0.888 | 1.19 | 0.417 | 0.88 | 0.229 | 0.966 | -0.211 | 2.04 | 3.53 | 2.92 | 2.36 | 0.473 | 0.341 | 0.729 | 1.25 | 0.943 | 0.705 | 0.455 | 0.951 | 1.74 |
| GTACCAAGGAGAATAGGTCGTTGATGAGTAGGCG | -0.287 | -0.0565 | -0.284 | -0.316 | -0.56 | 0.108 | 0.546 | 0.112 | -0.237 | -0.0411 | -0.462 | -0.173 | -1.64 | -0.217 | 0.315 | 0.103 | -0.146 | 0.0615 | 0.574 | 0.136 |
| CCTAGCATGCCAGGGTCACTCAAGCATTTCGCTT | 2.11 | 1.85 | -0.459 | 2.23 | -0.94 | 3.15 | 0.542 | 1.23 | -0.373 | 0.276 | -0.246 | 0.391 | -0.691 | -1.32 | 0.817 | 2.61 | -0.116 | 3.17 | -0.337 | 2.35 |
| TGTCAAAGTTCACAGGTAACGTAAGTATCCACAC | 6.59 | 5.87 | 3.37 | 4.04 | 1.49 | 6.02 | 8.64 | 7.43 | 5.54 | 7.12 | 0.161 | 4.5 | 1.61 | 1.53 | 2.45 | 4.48 | 2.4 | 3.92 | 1.08 | 5.05 |
